Experimental data taken from PubChem BioAssay.

These molecules were tested on Human papillomavirus type 1a E7 protein (residues 1-88) (assay: HPV1a E7 small-molecule binders, primary screen, biochemical, small-molecule microarray, residues 1-88, 635 nm (AID 1129)). Settings: small-molecule microarray binding, fluorescence 635 nm; higher = more signal.
For `COC(=O)C1=CC(CCCO)=CC(c2ccc(CN3CCCC3)cc2)N(Cc2cccc(OC(F)(F)F)c2)C=C1C(=O)OC` (stereo not given), the composite z-score was 1.11. In the case of `NC(=O)NCC#Cc1ccc2c(c1)[C@]1(C(=O)N2)[C@H](c2ccccc2OCCO)N2[C@H](c3ccccc3)[C@H](c3ccccc3)OC(=O)[C@H]2[C@@H]1C(=O)O`, the composite z-score is reported as -0.464. Molecule `COC(=O)[C@@H]1N=C(c2ccc(OCCCO)cc2)O[C@@H]1c1ccccc1` has a composite z-score of -0.314. In the case of `C=CCC(OC(C)=O)[C@@H]1[C@@H](N(Cc2cccc3ccccc23)C(=O)Cc2ccc(OC)cc2)c2cc(OCCCO)ccc2N1C(=O)c1ccc(-c2ccccc2)cc1` (stereo not given in full), the composite z-score is reported as -0.127. Molecule `CC(C)[Si]1(C(C)C)OCc2cc(-c3ccc(-c4ccc(Cl)c(Cl)c4)o3)nc(-c3ccccc3)c21` has a composite z-score of -1.65.

What follows are molecules tested against Focal adhesion kinase 1 (Homo sapiens) (UniProt Q05397) (assay: small-molecule microarray binders of FAK, primary screen, biochemical, 635/667 nm fluorescence, BSA, DTT (AID 1130;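 note: composite of spot emission at 667 nm and signal to noise over triplicate slides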)). Settings: PTK2 binding, 635 nm fluorescence, higher = more signal.
Chain of Focal adhesion kinase 1 (Homo sapiens) (Q05397 whole entry, looked up): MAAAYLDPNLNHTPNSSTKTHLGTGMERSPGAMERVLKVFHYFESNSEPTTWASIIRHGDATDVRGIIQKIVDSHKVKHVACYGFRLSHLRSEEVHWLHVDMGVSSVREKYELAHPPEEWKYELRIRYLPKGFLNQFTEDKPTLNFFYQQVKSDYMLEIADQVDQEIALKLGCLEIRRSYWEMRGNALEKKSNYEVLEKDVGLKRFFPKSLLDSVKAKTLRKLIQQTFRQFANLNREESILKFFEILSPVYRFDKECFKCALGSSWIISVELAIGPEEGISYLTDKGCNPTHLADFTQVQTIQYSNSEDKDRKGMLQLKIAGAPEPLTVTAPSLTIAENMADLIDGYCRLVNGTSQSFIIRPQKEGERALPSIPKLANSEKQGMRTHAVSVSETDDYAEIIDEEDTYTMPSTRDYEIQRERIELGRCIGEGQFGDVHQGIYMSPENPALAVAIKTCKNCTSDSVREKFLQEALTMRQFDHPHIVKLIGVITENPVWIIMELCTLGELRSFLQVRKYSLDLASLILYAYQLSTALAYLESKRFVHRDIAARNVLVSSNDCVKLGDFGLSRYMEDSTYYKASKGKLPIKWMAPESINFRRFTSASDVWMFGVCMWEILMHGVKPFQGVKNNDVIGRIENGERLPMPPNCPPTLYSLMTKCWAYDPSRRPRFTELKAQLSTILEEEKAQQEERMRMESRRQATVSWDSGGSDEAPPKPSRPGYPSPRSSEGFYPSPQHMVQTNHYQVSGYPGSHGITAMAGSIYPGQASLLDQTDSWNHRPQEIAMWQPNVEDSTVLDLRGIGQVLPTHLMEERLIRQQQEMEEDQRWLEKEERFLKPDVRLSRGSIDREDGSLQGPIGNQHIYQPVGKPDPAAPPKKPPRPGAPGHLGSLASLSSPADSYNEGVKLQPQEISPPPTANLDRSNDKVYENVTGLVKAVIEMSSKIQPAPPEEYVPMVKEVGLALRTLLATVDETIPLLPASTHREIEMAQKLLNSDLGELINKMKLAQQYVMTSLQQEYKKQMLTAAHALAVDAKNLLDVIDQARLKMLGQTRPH
`C=CC[C@H](OC(=O)Nc1ccc(SC)cc1)c1ccc(O)c2ccccc12` was tested, and the composite z-score was 0.492. Molecule `O=C1O[C@@H](c2ccccc2)[C@@H](c2ccccc2)N2[C@@H](c3ccc(OCCO)cc3)[C@]3(C(=O)Nc4ccc(C#CC5=CCCCC5)cc43)[C@@H](C(=O)NC[C@H](O)c3ccccc3)[C@H]12` has a composite z-score of 0.234. Molecule `O=C1O[C@H](c2ccccc2)[C@H](c2ccccc2)N2[C@H]1[C@@H](C(=O)O)[C@]1(C(=O)Nc3ccc(C#CCCO)cc31)[C@H]2c1ccccc1OCCO` has a composite z-score of 0.0281. With `CC(C)c1ccc(NN2C(C(O)c3ccc(C#N)cc3)C=CC3C(=O)N(c4ccccc4)C(=O)C32)cc1` (stereo not given) the composite z-score was 1.97. `C[N+](C)(C)CCCC[C@@H]1NC(=O)[C@@H]2C[C@H](C(=O)NCCCCCCN)[C@H](c3cccc(OCCO)c3)N2C1=O` showed a composite z-score of 0.866. `CC(C)[Si]1(C(C)C)OCc2cc(C3CC3)nc(-c3ccc(Oc4ccccc4)cc3)c21` was tested, and the composite z-score was -0.0826. `COCCOC(=O)N1C(=O)[C@@]2(c3cc(C#CC4(O)CCCCCC4)ccc31)[C@H](c1ccc(O)cc1)N1[C@H](c3ccccc3)[C@H](c3ccccc3)OC(=O)[C@H]1[C@@H]2C(=O)N1CCN(c2ncccn2)CC1` was tested, and the composite z-score was 0.839. `COC(=O)c1c(CC[C@@H](CO)NC(=O)N[C@@H](C)Cn2cc(-c3ccccn3)nn2)oc(C(C)=O)c1C(=O)OC` showed a composite z-score of -0.291. `CCOC(=O)[C@@H]1CCCCN1C(=O)C(=O)OC` was tested, and the composite z-score was 0.1. With `CN(C)c1ccc(C(O)C2C=CC3C(=O)NC(=O)C3N2Nc2ccccn2)cc1` (stereo not given) the composite z-score was 0.304. `CC#CCO[Si](C#Cc1ccccc1)(C(C)C)C(C)C` gave a composite z-score of -0.357. Molecule `CC(=O)N1CC2(CC2)CC1c1ccccc1` (stereo not given) has a composite z-score of 0.277. In the case of `COCCOC(=O)N1C(=O)[C@@]2(c3cc(C#CCC(C(=O)OC)C(=O)OC)ccc31)[C@H](c1ccc(OCCO)cc1)N1[C@H](c3ccccc3)[C@H](c3ccccc3)OC(=O)[C@H]1[C@@H]2C(=O)N1CCc2cc(OC)c(OC)cc2C1`, the composite z-score is reported as 0.919. With `C=CCC(OC(C)=O)[C@@H]1[C@@H](N(Cc2cccc3ccccc23)C(=O)Cc2ccc(F)cc2)c2cc(OCCCO)ccc2N1C(=O)c1ccc2ccccc2c1` (stereo not given in full) the composite z-score was 0.114. `CN1C2C=C(CCCO)C(C3C(=O)N(C(N)=O)C(=O)C32)C1C1CC1` (stereo not given) was tested, and the composite z-score was -0.158. For `CCCN1C(=O)[C@]2(Cc3ccccc31)N=C(c1ccc(OCCCO)cc1)O[C@@H]2c1ccccc1`, the composite z-score was 0.867. Molecule `NCCCCCNC(=O)[C@@H]1C[C@@H]2C(=O)N[C@@H](CCCCN)C(=O)N2[C@@H]1c1ccc(O)cc1` has a composite z-score of 0.294. In the case of `Cc1ccc(C(C)CC(O)C2C=CC3C(=O)N(c4ccccc4)C(=O)C3N2Nc2ccccc2)o1` (stereo not given), the composite z-score is reported as 0.908. For `CCCNC(=O)[C@@H]1c2ccccc2C(=O)N(Cc2ccc(OC(F)(F)F)cc2)[C@H]1c1ccc(CO)cc1`, the composite z-score was -0.0662. Work on `CC(C)C(CO)N1C(=O)[C@@H]2[C@H]3C(=O)OCC=C[C@H]3OC23C=CCN(c2ccc(Cl)cc2)C(=O)[C@@H]13` (stereo not given in full) yielded a composite z-score of -0.265. `CC(C)c1ccc(NN2C(C(O)c3ccc(F)cc3)C=CC3C(=O)N(c4ccccc4)C(=O)C32)cc1` (stereo not given) gave a composite z-score of 0.515. In the case of `OCCCC1=CC(c2ccc(CN3CCCC3)cc2)N(Cc2cc3c(cc2Br)OCO3)CC1` (stereo not given), the composite z-score is reported as 0.172. Work on `COc1cc2c(cc1O)C(c1cccs1)N(Cc1cc3c(cc1Br)OCO3)CC2` (stereo not given) yielded a composite z-score of 0.822. `CCCNC(=O)[C@@]1(Sc2ccc(C)cc2)CC(=O)N(C2Cc3ccccc3C2)[C@@H]1c1ccc(CO)cc1I` showed a composite z-score of 0.371. Work on `CC(C)=C1C(=O)C(c2ccccc2)=C2CN3C(=O)N(CCc4ccccc4)C(=O)[C@]3(Cc3ccc(C(F)(F)F)cc3)[C@H]21` yielded a composite z-score of 1.01. `COc1cccc(C)c1NC(=O)O[C@H]1[C@H](OC(=O)Nc2ccccc2-c2ccccc2)[C@H](OC(=O)Nc2ccccc2-c2ccccc2)[C@@H](OC)O[C@@H]1CO` showed a composite z-score of 0.588. Work on `COCCCNC(=O)[C@@]1(CCC(=O)OC(C)(C)C)N=C(c2ccc(OCCCO)cc2)O[C@H]1c1ccccc1N=[N+]=[N-]` yielded a composite z-score of 1.04. `COc1cc2c(cc1O)C(c1ccc(CN3CCCC3)cc1)N(Cc1cc3c(cc1Br)OCO3)CC2` (stereo not given) gave a composite z-score of 0.171. `CCCC[C@@H](O)C1=C(COC)C[C@H]2C(=O)N(C)C(=O)[C@H]2[C@H]1CO` gave a composite z-score of -0.185. With `COC(=O)C(CC#Cc1ccc2c(c1)[C@]1(C(=O)N2)[C@H](c2ccc(O)cc2)N2[C@H](c3ccccc3)[C@H](c3ccccc3)OC(=O)[C@H]2[C@@H]1C(=O)NC[C@H](O)c1ccccc1)C(=O)OC` the composite z-score was 0.408. For `COC(=O)C1=CC(CCCO)=CC(c2ccc(CN3CCCC3)cc2)N(Cc2cccc(OC(F)(F)F)c2)C=C1C(=O)OC` (stereo not given), the composite z-score was 0.875. `NC(=O)NCC#Cc1ccc2c(c1)[C@]1(C(=O)N2)[C@H](c2ccccc2OCCO)N2[C@H](c3ccccc3)[C@H](c3ccccc3)OC(=O)[C@H]2[C@@H]1C(=O)O` was tested, and the composite z-score was -0.178. `COC(=O)[C@@H]1N=C(c2ccc(OCCCO)cc2)O[C@@H]1c1ccccc1` gave a composite z-score of -0.137. With `C=CCC(OC(C)=O)[C@@H]1[C@@H](N(Cc2cccc3ccccc23)C(=O)Cc2ccc(OC)cc2)c2cc(OCCCO)ccc2N1C(=O)c1ccc(-c2ccccc2)cc1` (stereo not given in full) the composite z-score was 0.0862. With `CC(C)[Si]1(C(C)C)OCc2cc(-c3ccc(-c4ccc(Cl)c(Cl)c4)o3)nc(-c3ccccc3)c21` the composite z-score was -0.838.
